CRFR2-BP ag: CRF-BP/CRF-R2 complex agonism. HEK293 CRF-R2/CRF-BP, calcium dye fluorescence (FLIPR); percent of saturating CRF peptide response. activation, % at 13.2 µM. 0.46% of 350,000 active;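 active means activation of at least 50%, plus an integration ratio under a set limit after plate pattern correction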;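 further: plate controls were neutral control wells without compound for no effect and CRF at EC100 for full effect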
NR3A LBD binder: modulators (binders) of human NR3A ligand-binding domain. NR3A LBD differential scanning fluorimetry, Tm shift; 0% = protein alone, 100% = glycine-bound protein. Tm shift relative to glycine control, % at 25 µM. 2.5% of 340,000 active. AID 1259313;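 active means melting temperature shift of at least 10% of the positive control shift, at one fixed dose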
MPTP inh: permeability transition pore inhibition; inhibition, % at 10 µM; 1.4% of 360,000 active; isolated mouse mitochondria, Ca2+ swelling absorbance, 30 min;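 active means inhibition of 50% or more, scaled per plate between neutral and stimulator controls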;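 further: 0% = DMSO wells given calcium and 100% = 1 mM EGTA wells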
TMEM16A inh: inhibitors of mouse TMEM16A calcium-activated chloride channel. HEK293 TMEM16A/YFP iodide influx fluorescence, ionomycin. normalized B-score (activity score, 25-100; higher = stronger inhibition) at 10 µM. Q8BHY3. 1.2% of 310,000 active;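 active means ratio plate-corrected score three or more library SD toward inhibition, starting fluorescence score within five deviations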;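 further: score derived from kinetic fluorescence span divided by baseline fluorescence per well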
Target sequence (Q8BHY3 whole entry, looked up): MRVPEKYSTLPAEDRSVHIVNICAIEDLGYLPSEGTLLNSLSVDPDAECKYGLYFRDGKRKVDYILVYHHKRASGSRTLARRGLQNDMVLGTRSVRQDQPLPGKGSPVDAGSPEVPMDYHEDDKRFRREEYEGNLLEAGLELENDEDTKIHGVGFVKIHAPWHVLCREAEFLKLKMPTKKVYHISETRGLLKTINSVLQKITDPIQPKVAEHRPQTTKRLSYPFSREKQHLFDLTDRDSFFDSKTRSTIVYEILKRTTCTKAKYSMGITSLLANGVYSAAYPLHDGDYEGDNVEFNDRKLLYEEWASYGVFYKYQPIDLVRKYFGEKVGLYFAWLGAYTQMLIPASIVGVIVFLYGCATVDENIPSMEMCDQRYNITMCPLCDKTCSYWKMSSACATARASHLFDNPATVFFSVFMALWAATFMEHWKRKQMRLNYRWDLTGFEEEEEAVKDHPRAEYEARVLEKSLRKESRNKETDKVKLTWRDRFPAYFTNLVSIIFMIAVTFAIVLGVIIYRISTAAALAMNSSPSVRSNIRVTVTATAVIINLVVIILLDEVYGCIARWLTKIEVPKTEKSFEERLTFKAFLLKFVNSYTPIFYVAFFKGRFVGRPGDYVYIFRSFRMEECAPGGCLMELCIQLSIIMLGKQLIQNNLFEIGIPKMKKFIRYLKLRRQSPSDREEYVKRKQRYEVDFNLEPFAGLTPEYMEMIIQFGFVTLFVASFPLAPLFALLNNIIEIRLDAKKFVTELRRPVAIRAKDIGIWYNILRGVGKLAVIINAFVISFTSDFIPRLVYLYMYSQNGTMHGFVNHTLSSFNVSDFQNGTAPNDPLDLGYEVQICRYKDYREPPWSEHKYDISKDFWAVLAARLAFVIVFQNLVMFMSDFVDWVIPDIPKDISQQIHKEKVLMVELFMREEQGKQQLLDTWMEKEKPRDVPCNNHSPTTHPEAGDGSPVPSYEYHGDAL
CRFR2-BP antag: CRF-BP/CRF-R2 complex antagonism. AID 588475. inhibition, % at 11.8 µM. 0.59% of 350,000 active. HEK293 CRF-R2/CRF-BP, CRF-induced calcium fluorescence;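 active means inhibition of the ligand-induced calcium signal above about 50% at the single tested concentration, limit read from the data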
ANO1 activ: activates or potentiates the mouse TMEM16A chloride channel; B-score at 10 µM; 0.3% of 340,000 active; HEK293 TMEM16A/YFP-H148Q/I152L, iodide quench fluorescence; hits give low values; Q8BHY3;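 active means fluorescence-ratio B-score plate-corrected deviation score at least 3 library SD below zero, with starting fluorescence score within 5 deviations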;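 further: channel opened by trigger with iodide after compound preincubation; score built on the fluorescence ratio of max minus min over baseline; more negative score means more quench and so TMEM16A activation or potentiation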
An asterisk follows results filed as active; i = inactive; / = not tested or not shown. A selection: hits, their analogues and other compounds. The true share with any hit is near 5.1%.

SMILES | CRFR2-BP ag | NR3A LBD binder | MPTP inh | TMEM16A inh | CRFR2-BP antag | ANO1 activ
C#CCOCCOCCOCCNc1nc(N2CCN(C(=O)CCCCCCCCCCNC(=O)[C@H](CCCCN)n3cc(C)nn3)CC2)nc(N2CCN(C(=O)CCCCCCCCCCNC(=O)[C@H](CCCN=C(N)N)n3cc(C[C@@H](C)CC)nn3)CC2)n1 | 33 | -8 | / | 100* | -126 | /
O=C(Oc1ccccc1)c1ccc(NC(=O)c2ccco2)cc1 | -3 | -8 | 0 | i | 79* | i
O=c1[nH]c(-[n+]2ccc3ccccc3c2)c(/C=N/N=C(\[O-])c2ccccc2)s1 | 7 | 0 | 1 | i | 12 | -12*
CC(C)(C)NC(=O)C1c2ccccc2OCC(=O)N1CCc1ccccc1 (stereo unspecified) | / | / | -1 | / | / | /
Oc1ccc(C=NNC(=S)Nc2ccccc2)nc1 | 4 | / | 1 | / | -17 | /
CCN(CC)C(=O)Cn1cc(S(=O)(=O)CC(=O)Nc2cc(OC)ccc2OC)c2ccccc21 | 0 | -2 | -1 | i | 2 | i
CC(=O)Nc1ccc(NC(=O)c2ccco2)cc1 | 2 | -6 | 1 | i | 2 | i
Cc1ccc(NC(=O)CSc2nnc(Cn3cnc4ccccc43)o2)cc1 | 0 | -2 | 1 | i | 0 | i
Cc1nn(-c2ccccc2)c(C)c1/C=N/n1c(-c2ccccc2Br)n[nH]c1=S | -6 | -2 | 3 | i | 71* | i
Cc1ccccc1SCC(=O)Nc1cc(C(F)(F)F)ccc1N1CCOCC1 | 4 | -11 | 0 | 100* | -19 | i
c1nnc(NCNc2nncs2)s1 | 60* | / | -1 | / | -6 | /
Oc1ccc(Br)cc1-c1cc(-c2ccc(Cl)cc2)n[nH]1 | 2 | 42* | 4 | i | -5 | i
N#CC1=C(N)OC2=C(CC/C2=C\c2ccccc2Cl)C1c1ccccc1Cl (stereo unspecified) | 91* | 2 | 39 | i | -86 | i
COc1cccc(Nc2nc(-c3ccc(O)cc3)cs2)c1 | -5 | 23* | -2 | i | -1 | i
CC(=O)Nc1ccc(C(=O)N/N=C/c2cc(Br)cc(Br)c2O)cc1 | 44 | 19* | 0 | i | -11 | i
O=C(/C=C\Nc1ccc2c(c1)OCO2)c1ccccn1 | 0 | 35* | 2 | i | -12 | i
O=C1Nc2ccc(Br)cc2C12NNc1ccccc1O2 (stereo unspecified) | 13 | 25* | 4 | i | -9 | i
O=C(Nc1cccc(Cl)c1)Nc1ccc2nccnc2c1 | -1 | 35* | 12 | i | -35 | i
CC(C)CN(C(=O)c1ccco1)C1CCS(=O)(=O)C1 (stereo unspecified) | 0 | 3 | -1 | i | 9 | i
Cc1ccc(NC2CCCN(C(=O)c3cc(C(C)C)nn3C)C2)cc1C (stereo unspecified) | -1 | / | -1 | / | 9 | /
CCOC(=O)c1c(-c2ccc(OC)cc2)oc2cc(Br)c(O)cc12 | 2 | 13* | 1 | i | -7 | i
COC(=O)c1ccc(COC(=O)C2CCN(S(=O)(=O)c3ccc(C)c(C)c3)CC2)o1 | 5 | -2 | 0 | i | 1 | i
COc1ccccc1S(=O)(=O)N(C)C[C@@H]1Oc2ncc(-c3ccc(C)cc3)cc2C(=O)N([C@H](C)CO)C[C@@H]1C | -3 | / | 0 | / | 8 | /
O=C(Nn1c(O)c(C=C2N=c3ccccc3=N2)sc1=S)c1ccccc1 | 5 | 23* | -1 | i | -21 | i
CC1Cc2ccccc2N1S(=O)(=O)c1cccc(C(=O)N2Cc3ccccc3CC2C(N)=O)c1 (stereo unspecified) | -1 | 1 | -1 | / | 0 | i
SMILES | CRFR2-BP ag | NR3A LBD binder | MPTP inh | TMEM16A inh | CRFR2-BP antag | ANO1 activ
Cc1ccccc1/C=C/c1cc[n+](C)cc1 | 1 | 3 | -1 | i | -29 | i
O=C(OCC(=O)N1CCOCC1)c1cc(=O)[nH]c2ccccc12 | 0 | -1 | -1 | / | 7 | i
CN(CC1CCOCC1)C(=O)CC1C(=O)NCCN1Cc1ccc(Cl)c(F)c1 (stereo unspecified) | 1 | -2 | 0 | i | 79* | i
O=C1CCC(C(=O)Nc2cccc(S(=O)(=O)Nc3ccccc3F)c2)=NN1 | -1 | 13* | -1 | / | -4 | i
CCc1ccc(C(O)c2ncc(-c3cccc(C)c3)[nH]2)cc1 (stereo unspecified) | / | / | 0 | / | / | /
Oc1ccc(-c2nc3ccccc3s2)cc1 | -4 | 15* | 6 | i | 9 | i
CS(=O)(=O)Nc1ccc2c(c1)[C@@H]1C[C@@H](CC(=O)NCc3cccnc3)O[C@H](CO)[C@@H]1O2 | 5 | / | -1 | / | -10 | /
CCCN(C(=O)Cc1csc(-c2ccccc2)n1)C1CCS(=O)(=O)C1 (stereo unspecified) | -1 | -1 | -1 | / | 6 | i
Cc1cc(C)cc(NC(=O)Cn2nnc(C(=O)NCc3ccc(F)cc3)c2N)c1 | 6 | 34* | 2 | i | 76* | i
COc1cc([N+](=O)[O-])cc(/C=N/NC(=O)c2cncc(Br)c2)c1O | 3 | -6 | 6 | i | -1 | i
O=[N+]([O-])c1ccc(N2CCCC2)cc1NCc1ccccc1 | -1 | -2 | 4 | i | 18 | -6.5*
COc1ccc(NC(=O)CSc2cc(C)nc3c(-c4ccccc4)cnn23)cc1 | 2 | 64* | 17 | i | -9 | i
CCC(C)(C)c1ccc(OCCCC[n+]2cccc(C)c2C)c(C(C)(C)CC)c1 | 7 | -14 | 41 | 100* | -12 | i
C[C@]12C(=O)N(c3ccc(F)cc3)C(=O)N1[C@H]1c3ccccc3OC[C@@H]1[C@H]2c1ccccc1 | 6 | 0 | 2 | / | 0 | i
CN(C)CCNc1ccc2nnn3c4ccc(O)cc4c(=O)c1c23 | 2 | 1 | 0 | / | 11 | i
COc1cc2c(cc1NC(=O)C(C)N1CCN(S(=O)(=O)c3ccc(C)c(C)c3)CC1)oc1ccccc12 (stereo unspecified) | 5 | -7 | 2 | i | 10 | i
N#Cc1c(-c2ccccc2)c(-c2ccccc2)nn(CC(=O)NNC(=O)Nc2ccc(Cl)cc2)c1=O | -3 | 15* | 3 | i | 7 | i
COc1cc(C(=O)Nc2ccc(O)cc2)ccc1OC(C)=O | 1 | 32* | 0 | i | -1 | i
COc1ccc(CCNC(=O)COC(=O)c2ccco2)cc1OC | 0 | 0 | -1 | i | -17 | i
O=C(N/N=C/c1ccc(-c2ccc(Br)cc2)o1)c1ccc2c(c1)OCO2 | 1 | 11* | 2 | i | -12 | i
C[C@H](NC(CCc1ccccc1)C(=O)O)C(=O)N1CCC[C@H]1C(=O)O (stereo partly specified) | / | / | / | i | / | /
COc1cccc(-c2nnn(CC(=O)N3CCC(C)CC3)n2)c1 | -2 | -1 | 3 | i | -2 | i
O=C(Nc1cccn(Cc2c(Cl)cccc2Cl)c1=O)c1c(Cl)cccc1Cl | 2 | 3 | 5 | i | 52* | i

From PubChem
